In PubChem BioAssay (NCI) one finds growth inhibition data, which are given here for ten compounds.

Compounds without any hit were thinned out: in the full panel of roughly 79,000, 15% have a hit. A number with no mark means an inactive call. Activity calls are given as the source filed them. Cut-off read from the data, not from the text of the source: active = growth inhibition above about 70%; inactive = the rest.

Test [1] can be described thus: NCI Yeast Anticancer Drug Screen. Data for the rad50 strain (AID 155).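 Note: 0% = growth of vehicle-only cultures of the same strain.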 As to conditions: S. cerevisiae rad50 strain growth inhibition, hits give high values. Summed up:
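Vehicle-treated cultures provide the reference for the growth inhibition reported for compound-exposed, repair-deficient yeast.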

The nature of test [2]: NCI Yeast Anticancer Drug Screen. Data for the mec2-1 strain (AID 157). The note with it: S. cerevisiae mec2-1 strain, hits give high values. Summed up:
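Strain: mec2-1 (DNA repair/cell cycle alteration). Compound exposure, then growth measured; inhibition expressed relative to vehicle.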

The nature of test [3]: NCI Yeast Anticancer Drug Screen. Data for the sgs1 mgt1 strain (AID 161).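 Note: 0% = growth of cultures given vehicle only.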 The note with it: S. cerevisiae sgs1 mgt1 strain, hits give high values. Summed up:
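Inhibition of yeast growth, normalised to vehicle-treated controls, is reported for a strain bearing genetic alterations in DNA damage repair.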

Test [4] in a line: NCI Yeast Anticancer Drug Screen. Data for the cln2 rad14 strain (AID 165).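 Note: 0% = growth equal to vehicle treated cultures.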 The note with it: S. cerevisiae cln2 rad14 strain, hits give high values. Summed up: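 Compounds are applied to the cln2 rad14 yeast strain, and growth is then compared with that of vehicle-treated cultures to give inhibition.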
A short description of test [5]: NCI Yeast Anticancer Drug Screen. Data for the bub3 strain (AID 167). As to conditions: S. cerevisiae bub3 mutant strain, hits give high values. Summed up: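 Mutant yeast screening strain plus compound; vehicle-treated cultures serve as the 0% inhibition reference.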
The nature of test [6]: NCI Yeast Anticancer Drug Screen. Data for the mlh1 rad18 strain (AID 175). The note with it: S. cerevisiae mlh1 rad18 strain growth inhibition, hits give high values. Summed up: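 Read-out is yeast growth inhibition, calculated against vehicle-only controls. The compound was applied to a strain engineered with DNA damage repair alterations.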
Setting [7] is: at 5.0 µM (retest, dose inferred, filed as 0.5).
Where [8] appears, read: at 50.0 µM (retest, dose inferred, filed as 5.0).

Turning to `Cc1cc(/C=N/Nc2ccc3cccc(O)c3n2)c(O)c2ncccc12`, the growth inhibition in test [1] (setting [7]) was 40%; in test [1] (setting [8]), 98% (active); in test [1] (at 50.0 µM) it was 99.1% (active); in test [2] (setting [7]), 41%; in test [2] (setting [8]) it was 98% (active); in test [2] (at 50.0 µM) it was 99% (active). Further, the growth inhibition in test [3] (setting [7]) was 51%; in test [3] (setting [8]), 99% (active); in test [3] (at 50.0 µM), 99.1% (active); in test [4] (setting [7]), 21%; in test [4] (setting [8]), 99% (active); in test [4] (at 50.0 µM), 98.7% (active). Also, the growth inhibition in test [5] (setting [7]) was 17%; in test [5] (setting [8]), 99% (active); in test [5] (at 50.0 µM), 99.2% (active); in test [6] (setting [7]), 58%; in test [6] (setting [8]), 98% (active); in test [6] (at 50.0 µM), 97% (active).

As to `COc1ccc(C2c3cc4c(cc3OC(N3CCOCC3)C2C)OCO4)c(OC)c1` (stereo not given), the growth inhibition is -3% in test [1] (setting [7]); 88% (active) in test [1] (setting [8]); 95.9% (active) in test [1] (at 50.0 µM); -10% in test [2] (setting [7]); 95% (active) in test [2] (setting [8]); 94.9% (active) in test [2] (at 50.0 µM). Besides, the growth inhibition is 2% in test [3] (setting [7]); 79% (active) in test [3] (setting [8]); 80.8% (active) in test [3] (at 50.0 µM); 18% in test [4] (setting [7]); 99% (active) in test [4] (setting [8]); 73.2% (active) in test [4] (at 50.0 µM). Besides, the growth inhibition in test [5] (setting [7]) was 7%; in test [5] (setting [8]), 98% (active); in test [5] (at 50.0 µM), 98% (active); in test [6] (setting [7]), -26%; in test [6] (setting [8]) it was 96% (active); in test [6] (at 50.0 µM) it was 97.4% (active).

Take `c1ccc2c(B(c3cccc4ccccc34)c3cccc4ccccc34)cccc2c1`: the growth inhibition in test [1] (setting [7]) was 0%; in test [1] (setting [8]), 98% (active); in test [1] (at 50.0 µM), 99.1% (active); in test [2] (setting [7]) it was 14%; in test [2] (setting [8]) it was 99% (active); in test [2] (at 50.0 µM) it was 98.9% (active). The growth inhibition in test [3] (setting [7]) was -20%; in test [3] (setting [8]), 99% (active); in test [3] (at 50.0 µM) it was 98.7% (active); in test [4] (setting [7]), 3%; in test [4] (setting [8]) it was 98% (active); in test [4] (at 50.0 µM) it was 98.7% (active). The growth inhibition in test [5] (setting [7]) is -4%; in test [5] (setting [8]), 99% (active); in test [5] (at 50.0 µM), 98.8% (active); in test [6] (setting [7]) it was 0%; in test [6] (setting [8]), 98% (active); in test [6] (at 50.0 µM) it was 97.4% (active).

Regarding `Oc1cccc(Oc2cccc(Oc3ccccc3)c2)c1`, the growth inhibition in test [1] (setting [7]) was 1%; in test [1] (setting [8]) it was 99% (active); in test [1] (at 50.0 µM), 99.4% (active); in test [2] (setting [7]), 1%; in test [2] (setting [8]) it was 99% (active); in test [2] (at 50.0 µM), 99.3% (active). Besides, the growth inhibition is -6% in test [3] (setting [7]); 99% (active) in test [3] (setting [8]); 99.5% (active) in test [3] (at 50.0 µM); -23% in test [4] (setting [7]); 99% (active) in test [4] (setting [8]); 99% (active) in test [4] (at 50.0 µM). Moreover, the growth inhibition was 30% in test [5] (setting [7]); 99% (active) in test [5] (setting [8]); 99.4% (active) in test [5] (at 50.0 µM); 2% in test [6] (setting [7]); 99% (active) in test [6] (setting [8]); 99.3% (active) in test [6] (at 50.0 µM).

For the compound `CSC1NNC2(C(=O)N1)c1ccccc1-c1ccccc12` (stereo not given), the growth inhibition in test [1] (setting [7]) was -2%; in test [1] (setting [8]), 96% (active); in test [1] (at 50.0 µM), 87.3% (active); in test [2] (setting [7]) it was -15%; in test [2] (setting [8]), 98% (active); in test [2] (at 50.0 µM) it was 87.9% (active). For the same compound, the growth inhibition is 2% in test [3] (setting [7]); 96% (active) in test [3] (setting [8]); 90.7% (active) in test [3] (at 50.0 µM); 9% in test [4] (setting [7]); 96% (active) in test [4] (setting [8]); 88.5% (active) in test [4] (at 50.0 µM). Besides, the growth inhibition in test [5] (setting [7]) is 13%; in test [5] (setting [8]), 97% (active); in test [5] (at 50.0 µM), 91.7% (active); in test [6] (setting [7]) it was -1%; in test [6] (setting [8]), 96% (active); in test [6] (at 50.0 µM) it was 88.8% (active).

In the case of `CCC=Nc1c(O)cc(-c2ccccc2)n(C)c1=O`, the growth inhibition in test [1] (setting [7]) is 36%; in test [1] (setting [8]), 71% (active); in test [1] (at 50.0 µM), 73.2% (active); in test [2] (setting [7]), 35%; in test [2] (setting [8]), 75% (active); in test [2] (at 50.0 µM) it was 11.9%. Also, the growth inhibition in test [3] (setting [7]) is 40%; in test [3] (setting [8]), 92% (active); in test [3] (at 50.0 µM) it was 70.8% (active); in test [4] (setting [7]) it was 35%; in test [4] (setting [8]) it was 45%; in test [4] (at 50.0 µM) it was 16.3%. Also, the growth inhibition is 35% in test [5] (setting [7]); 93% (active) in test [5] (setting [8]); 70% (active) in test [5] (at 50.0 µM); 47% in test [6] (setting [7]); 94% (active) in test [6] (setting [8]); 60.5% in test [6] (at 50.0 µM).

In the case of `CN(C)c1cc(N(C)C)c2cc(-c3ccccc3)sc2n1`, the growth inhibition in test [1] (setting [7]) is 11%; in test [1] (setting [8]), 98% (active); in test [1] (at 50.0 µM), 75.7% (active); in test [2] (setting [7]), 3%; in test [2] (setting [8]), 99% (active); in test [2] (at 50.0 µM), 17.2%. For the same compound, the growth inhibition in test [3] (setting [7]) was 5%; in test [3] (setting [8]) it was 95% (active); in test [3] (at 50.0 µM) it was 94.6% (active); in test [4] (setting [7]), -11%; in test [4] (setting [8]), 82% (active); in test [4] (at 50.0 µM), 7.65%. Further, the growth inhibition in test [5] (setting [7]) is -5%; in test [5] (setting [8]), 93% (active); in test [5] (at 50.0 µM) it was 64%; in test [6] (setting [7]), 1%; in test [6] (setting [8]), 94% (active); in test [6] (at 50.0 µM) it was 63%.

In the case of `Cc1c(F)c(C)c(C(=O)O)c(C)c1F`, the growth inhibition in test [1] (setting [7]) was 26%; in test [1] (setting [8]) it was 99% (active); in test [1] (at 50.0 µM) it was 99.4% (active); in test [2] (setting [7]) it was 27%; in test [2] (setting [8]), 98% (active); in test [2] (at 50.0 µM) it was 99.5% (active). For the same compound, the growth inhibition is 20% in test [3] (setting [7]); 99% (active) in test [3] (setting [8]); 99.5% (active) in test [3] (at 50.0 µM); 8% in test [4] (setting [7]); 99% (active) in test [4] (setting [8]); 99.2% (active) in test [4] (at 50.0 µM). Besides, the growth inhibition is 11% in test [5] (setting [7]); 99% (active) in test [5] (setting [8]); 99.2% (active) in test [5] (at 50.0 µM); 27% in test [6] (setting [7]); 100% (active) in test [6] (setting [8]); 99.6% (active) in test [6] (at 50.0 µM).

For the compound `C/C=C\c1cc2c(cc1CC#N)OCO2`, the growth inhibition in test [1] (setting [7]) was 8%; in test [1] (setting [8]) it was 42%; in test [1] (at 50.0 µM), -21.3%; in test [2] (setting [7]) it was 5%; in test [2] (setting [8]), 14%; in test [2] (at 50.0 µM), 20.1%. Further, the growth inhibition in test [3] (setting [7]) is 13%; in test [3] (setting [8]) it was 51%; in test [3] (at 50.0 µM), 42.5%; in test [4] (setting [7]), 12%; in test [4] (setting [8]) it was 78% (active); in test [4] (at 50.0 µM), 5.6%. Moreover, the growth inhibition in test [5] (setting [7]) was 1%; in test [5] (setting [8]), -2%; in test [5] (at 50.0 µM), 8.25%; in test [6] (setting [7]), 17%; in test [6] (setting [8]), 39%; in test [6] (at 50.0 µM), 25.6%.

For `Cc1ccc(Sc2ccc(C)cc2[N+](=O)[O-])c([N+](=O)[O-])c1`, the growth inhibition is 33% in test [1] (setting [7]); 40% in test [1] (setting [8]); 2.7% in test [1] (at 50.0 µM); 31% in test [2] (setting [7]); 35% in test [2] (setting [8]); -10.7% in test [2] (at 50.0 µM). The growth inhibition in test [3] (setting [7]) is 69%; in test [3] (setting [8]), 68%; in test [3] (at 50.0 µM) it was 66.2%; in test [4] (setting [7]), 39%; in test [4] (setting [8]), 37%; in test [4] (at 50.0 µM), 20.5%. For the same compound, the growth inhibition in test [5] (setting [7]) is 56%; in test [5] (setting [8]), 56%; in test [5] (at 50.0 µM) it was 29.1%; in test [6] (setting [7]), 43%; in test [6] (setting [8]), 53%; in test [6] (at 50.0 µM), -8.85%.
